Bioassay records from PubChem BioAssay.
HP1b chromo inh – blocks HP1-beta chromodomain binding to methylated histone tails; P83916; AlphaScreen HP1-beta / biotin-H3K9me3 peptide binding; Potency, µM (series often up to 114 µM), for inactives: top-dose activity change, negative = inhibition, actives largely listed as inhibitors; 390,000 tested, 0.56% active; AID 540317; further: nearly all actives have a fitted effect of over 70% in size
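Compound inhibition of the preformed complex between 50 nM HP1-beta and 50 nM biotinylated H3K9me3 peptide was read by AlphaScreen. Buffer was PBS pH 7.4 with 0.01% Tween-20. Incubations ran 30 min at room temperature, with 10 ug/mL donor/acceptor beads.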
JMJD2A Tudor – JMJD2A Tudor domain (human) inhibition; O75164; AlphaScreen JMJD2A-Tudor / H3K4me3 peptide binding; 390,000 tested, 4.4% active; Potency, µM (top dose mostly 114 µM), inactives show top-dose activity change, negative = inhibition, actives largely listed as inhibitors; further: on the % scale 0 is the no-effect control and ±100 the full control effect; nearly all actives have a fitted effect of over 50% in size
BAZ2B block – inhibitors of human BAZ2B bromodomain | AID 504333 | Potency, µM (series often up to 114 µM), for inactives: at the top dose activity change, negative = inhibition, actives largely listed as inhibitors | 360,000 tested, 4.4% active | Q9UIF8 | AlphaScreen BAZ2B-H3K14Ac peptide displacement; further: on the % scale 0 is the no-effect control and ±100 the full control effect; nearly all actives have a fitted effect of over 60% in size
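BAZ2B 50 nM plus b-H3(5-23)K14Ac 50 nM, PBS pH 7.4/0.01% Tween-20, 30 min RT; compound added (max 110 uM), 30 min RT; streptavidin donor/Ni-chelate acceptor beads 10 ug/mL final, 20 min dark; AlphaScreen read.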
G9a block – inhibitors of human histone lysine methyltransferase G9a. G9a H3K9 monomethylation, AlphaScreen, 2 h. 350,000 tested, 8.8% active. Q96KQ7. Potency, µM (series often up to 102 µM), for the others: at the top dose activity, negative = inhibition, hits mostly inhibitors; further: on the % scale 0 is the no-effect control and ±100 the full control effect; nearly all actives have a fitted effect of over 75% in size
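Quantitative HTS format: methyltransferase activity on a biotin-tagged H3K9 peptide is measured by AlphaScreen, using a rabbit anti-monomethyl-H3K9 antibody with streptavidin donor and anti-IgG acceptor beads. Final levels are 20 nM enzyme, 500 nM peptide, 20 uM SAM; 2 h RT.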
12-LOX inh – inhibitors of human 12S-lipoxygenase ALOX12. P18054. purified 12hLO, xylenol orange hydroperoxide absorbance. Potency, µM (series often up to 108 µM), for inactives: at the highest dose activity change, negative = inhibition, actives largely listed as inhibitors. 580,000 tested, 1.1% active; further: on the % scale 0 is the no-effect control and ±100 the full control effect
Target sequence (P18054 whole entry, looked up): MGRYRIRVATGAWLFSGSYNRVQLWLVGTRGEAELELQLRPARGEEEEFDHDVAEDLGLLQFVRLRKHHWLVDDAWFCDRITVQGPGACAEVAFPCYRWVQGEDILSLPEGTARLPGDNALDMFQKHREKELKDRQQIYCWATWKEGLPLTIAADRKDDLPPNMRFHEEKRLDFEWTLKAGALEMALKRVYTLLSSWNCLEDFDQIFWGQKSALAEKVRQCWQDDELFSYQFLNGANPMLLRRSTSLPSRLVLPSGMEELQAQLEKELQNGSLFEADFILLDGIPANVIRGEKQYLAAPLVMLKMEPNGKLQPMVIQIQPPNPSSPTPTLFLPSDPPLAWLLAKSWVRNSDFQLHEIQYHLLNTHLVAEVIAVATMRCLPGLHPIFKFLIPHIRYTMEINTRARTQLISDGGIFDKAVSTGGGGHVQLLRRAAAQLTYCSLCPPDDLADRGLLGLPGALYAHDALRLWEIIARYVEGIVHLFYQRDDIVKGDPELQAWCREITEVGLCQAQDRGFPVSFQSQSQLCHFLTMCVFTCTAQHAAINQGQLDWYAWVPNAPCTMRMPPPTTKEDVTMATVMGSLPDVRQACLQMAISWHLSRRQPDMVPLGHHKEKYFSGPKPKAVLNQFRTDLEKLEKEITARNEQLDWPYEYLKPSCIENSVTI
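Purified human 12hLO at 150 nM in 25 mM Hepes, 0.01% Triton X-100, pH 7.0, preincubated 15 min at room temperature with compound. Reaction started with 40 uM arachidonic acid, 30 min at room temperature. Hydroperoxide measured by Fe-xylenol orange, 573/405 nm absorbance ratio.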
PLK1 PBD block – inhibitors of human PLK1 polo-box domain binding. Potency, µM, inactives show max response, negative = inhibition, most hits filed as inhibitors. Plk1 PBD binding of FITC phosphopeptide, fluorescence polarization. P53350. 360,000 tested, 2.8% active; further: series mostly up to about 57 µM; on the % scale 0 is the no-effect control and ±100 the full control effect; nearly all actives have a fitted effect of over 65% in size
An asterisk follows results filed as active; [ ] = dose if it differs, or a comment. Most compounds without a hit are left out; they make up all but 9% or so of the library. The call rests on the fitted dose curve; in most records, active means well fitted curve in the direction sought with a large enough effect; inconclusive means small, poorly fitted or top-dose-only effect, or another doubt; inactive means no such curve, though single readings can be large; an effect the other way counts as inactive or inconclusive. Potency means the concentration at half of the fitted maximal effect.

What do the screens show for `O=C(CN1CCN(c2ccc(F)cc2)CC1)c1cccs1`?
HP1b chromo inh: 14%; JMJD2A Tudor: -28%; BAZ2B block: -24%; G9a block: 16µM*; 12-LOX inh: -23%; PLK1 PBD block: -22%

How did Cc1ccc(C(=O)/C=C/c2cc(Br)cc(Br)c2O)o1 do in these assays?
HP1b chromo inh: -19%; JMJD2A Tudor: inconclusive; BAZ2B block: inconclusive; G9a block: 35µM*; 12-LOX inh: inconclusive; PLK1 PBD block: 27µM*

What do the screens show for `O=C(NCc1ccco1)c1ccc(S(=O)(=O)N2CCCCC2)cc1`?
HP1b chromo inh: 29%; JMJD2A Tudor: -10%; BAZ2B block: -11%; G9a block: -1%; 12-LOX inh: -2%; PLK1 PBD block: -3%

Results for COc1ccc(C)cc1/C=C/C(=O)N1CCN(S(=O)(=O)c2cccs2)CC1 ?
12-LOX inh: -77%; PLK1 PBD block: 2%

How did COC(=O)c1cc(=O)nc(NN=C2c3ccccc3-c3ccccc32)s1 do in these assays?
12-LOX inh: inconclusive; PLK1 PBD block: 30µM*

What do the screens show for `Cc1nc(SCc2nc3ccc(C(F)(F)F)cc3[nH]2)c2oc3ccccc3c2n1`?
HP1b chromo inh: 27%; JMJD2A Tudor: -24%; 12-LOX inh: inconclusive

What do the screens show for `COc1cccc(-c2cc(C(=O)N3CCN(C(=O)c4ccco4)CC3)on2)c1`?
HP1b chromo inh: 13%; JMJD2A Tudor: -8%; BAZ2B block: -21%; G9a block: 5%; 12-LOX inh: 1%; PLK1 PBD block: -20%

What do the screens show for `COc1cc2sc(-c3ccccc3OC)c(-c3ccc(OCCN4CCOCC4)cc3)c2cc1OC`?
HP1b chromo inh: inconclusive; JMJD2A Tudor: 32µM*; PLK1 PBD block: -13%

Results for CC(=O)N(C1=C(N2CCOCC2)C(=O)c2ccccc2C1=O)c1ccc(C(=O)O)cc1 ?
HP1b chromo inh: 37%; JMJD2A Tudor: -20%; BAZ2B block: -37%; G9a block: 40µM*; 12-LOX inh: -18%; PLK1 PBD block: inconclusive

How did CCOC(=O)c1ccc(CN(Cc2ccccc2)S(=O)(=O)c2ccc(C)cc2)cc1 do in these assays?
HP1b chromo inh: 94%; JMJD2A Tudor: -22%; BAZ2B block: 5%; G9a block: 66%[59 µM]; 12-LOX inh: -19%

What do the screens show for `COc1ccccc1NS(=O)(=O)c1ccc(OC)c([N+](=O)[O-])c1`?
HP1b chromo inh: -7%; JMJD2A Tudor: -22%; BAZ2B block: -13%; G9a block: 3%; 12-LOX inh: 8%; PLK1 PBD block: -14%

What do the screens show for `CN(C)S(=O)(=O)c1cc(NC(=O)CNCCN2CCOCC2)ccc1Cl`?
HP1b chromo inh: 26%; JMJD2A Tudor: 28µM*; BAZ2B block: 50µM*; G9a block: 10µM*; 12-LOX inh: -20%; PLK1 PBD block: 2%

How did Cc1cc(Sc2nccn2C)ncc1[N+](=O)[O-] do in these assays?
HP1b chromo inh: 21%; JMJD2A Tudor: -16%; BAZ2B block: 7%; G9a block: -5%[59 µM]; 12-LOX inh: -10%; PLK1 PBD block: -13%

How did CN(C)/C=C/C(=O)c1ccc(Oc2ccccc2)cc1 do in these assays?
HP1b chromo inh: 23%; JMJD2A Tudor: -15%; BAZ2B block: inconclusive; G9a block: 8%[12.7 µM]; 12-LOX inh: 5µM*; PLK1 PBD block: -12%

How did COc1ccc(NC2CCCN(C(=O)CCc3cccc(Cl)c3)C2)cc1 (configuration not stated) do in these assays?
HP1b chromo inh: inconclusive; JMJD2A Tudor: inconclusive; BAZ2B block: 35µM*; G9a block: inconclusive; 12-LOX inh: -18%; PLK1 PBD block: -9%
